LGR2 antag – inhibitors of bursicon-induced Drosophila LGR2 receptor cAMP signaling; 380,000 tested, 0.35% active; AID 720647; inhibition, % at 9.99 µM; HEK293 LGR2, CRE-luciferase, bursicon-stimulated, 4 h;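 active = drop in luminescence signal, shown as inhibition above about 50% in the replicate tests, limit read from the data, passing the limit was not always enough; inconclusive = probably only some replicates passing the limit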;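 note: agonist challenge used bursicon conditioned medium at about half maximal strength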
KKLEB cytotox – counter-screen for CF NF-kB inhibitors: cytotoxicity; KKLEB CF airway cells viability, ATPlite luminescence, overnight; active compounds read low; cells stimulated with P. aeruginosa culture filtrate; activity change (cytotoxicity), % at 5 µM; 360,000 tested, 0.36% active; AID 602141;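 active = corrected activity change at or below -50% at 5 µM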
TROY NFkB inh – TROY signaling inhibition. inhibition, % at 10 µM. Q293 LMP1-TROYcd NF-kB luciferase reporter, 4 h. 360,000 tested, 0.98% active;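 active = compounds whose plate-normalised and pattern-corrected inhibition of the luciferase reporter signal at the single screening dose is 50% or more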
TWEAK-Fn14 inh – TWEAK-Fn14 signaling inhibition | TWEAK-stimulated Fn14 reporter cells, luciferase luminescence, 8 h | inhibition, % at 10 µM | 360,000 tested, 2% active | AID 1159606; in the data active = inhibition above about 50%
CF NFkB inh – cystic fibrosis NF-kB activation inhibition | KKLEB NF-kB-GFP reporter, PAF-induced, GFP fluorescence overnight | inhibition, % at 5 µM | 360,000 tested, 0.86% active | AID 588850;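 active = at least 50% inhibition at 5 µM, scaled per plate between neutral and stimulator controls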;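 note: PAF is a Pseudomonas aeruginosa culture filtrate used as stimulus; plate controls were PAF-stimulated DMSO wells for no effect and unstimulated DMSO wells for full effect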
EWS-Fli block – blocks EWS/Fli oncoprotein-driven transcription. A673 NR0B1-luciferase reporter, viability-normalised. inhibition, % at 12.6 µM. 350,000 tested, 0.67% active;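 active = mean inhibition of at least 50% after viability correction, with every replicate also passing that limit; inconclusive = mean reaches 50% but only one of two replicates passes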;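 note: firefly luciferase signal divided by Alamar Blue viability fluorescence both relative to DMSO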
An asterisk follows results filed as active. An excerpt weighted towards active compounds, which were near 2.6% of everything screened.

For Cc1ccc(C(c2c(NC(=O)c3ccco3)sc(C)c2C)N2CCOCC2)cc1 (stereo unspecified) the results were LGR2 antag 28, KKLEB cytotox -7, TROY NFkB inh 38, TWEAK-Fn14 inh 70*, CF NFkB inh 0 and EWS-Fli block 12.
CC(=O)Nc1cccc(C(=O)/C=C/c2ccc(N(C)C)cc2)c1 was read as LGR2 antag -39, KKLEB cytotox -18, TROY NFkB inh -64, TWEAK-Fn14 inh -13, CF NFkB inh 3 and EWS-Fli block -55.
COc1ccc(C#Cc2cnc3c(c2)C(=O)N([C@@H](C)CO)C[C@H](C)[C@H](CN(C)C(=O)CC2CC2)O3)cc1 was read as LGR2 antag 4 and EWS-Fli block -9.
Screening COc1ccc(C#Cc2cnc3c(c2)C(=O)N([C@H](C)CO)C[C@@H](C)[C@H](CN(C)CC2CCOCC2)O3)cc1 returned LGR2 antag 9 and EWS-Fli block 1.
Cc1ccc(NC(=O)CNC(=O)c2ccc3c(c2)OCO3)nc1 was read as LGR2 antag 1, KKLEB cytotox -6, TROY NFkB inh -18, TWEAK-Fn14 inh 3 and CF NFkB inh 8.
For Cc1ccc(-c2ccc(=O)n(CCC(=O)NCCN3CCCCC3C)n2)cc1 (stereo unspecified) the results were KKLEB cytotox 10, TWEAK-Fn14 inh 87* and CF NFkB inh -7.
Screening CN1/C(=C/C(=O)C2CC2)C(C)(C)c2ccccc21 returned LGR2 antag 4, KKLEB cytotox -1, TROY NFkB inh -31, TWEAK-Fn14 inh -3, CF NFkB inh -39 and EWS-Fli block 3.
`COc1ccc(C2=NO[C@@](CC(=O)O)(C(=O)Nc3ccc4c(c3)OCCO4)C2)cc1` gave LGR2 antag -14, KKLEB cytotox -10, TROY NFkB inh 55*, TWEAK-Fn14 inh 43, CF NFkB inh 10 and EWS-Fli block -23.
Cc1cc(Cl)c(S(=O)(=O)N2CCSCC2)cc1OCC(=O)NC1CCCCC1 was read as KKLEB cytotox 12, TROY NFkB inh 41, TWEAK-Fn14 inh 61* and CF NFkB inh 11.
For CCS(=O)CCSc1nc2ccccc2s1 (stereo unspecified) the results were KKLEB cytotox 4, TROY NFkB inh 60*, TWEAK-Fn14 inh 80* and CF NFkB inh -6.
C[C@@H]1CCCCO[C@@H](CN(C)Cc2ccccc2)[C@@H](C)CN([C@H](C)CO)C(=O)c2cc(NC(=O)c3ccccc3)ccc2O1 was read as LGR2 antag -4 and EWS-Fli block 2.
For CNC[C@@H]1Oc2cc(C#Cc3cccnc3)ccc2S(=O)(=O)N([C@H](C)CO)C[C@H]1C the results were LGR2 antag -11 and EWS-Fli block -3.
O=C(NC(NC(=S)Nc1c(Cl)cccc1Cl)C(Cl)(Cl)Cl)c1cccc([N+](=O)[O-])c1 (stereo unspecified) was read as LGR2 antag 11, KKLEB cytotox -12, TROY NFkB inh 45, TWEAK-Fn14 inh 60* and CF NFkB inh 19.
For CC1=NCC(C)c2c1[nH]c1ccccc21 (stereo unspecified) the results were KKLEB cytotox 1, TROY NFkB inh 75*, TWEAK-Fn14 inh -12 and CF NFkB inh -14.
Screening CO[C@H]1CN(C)C(=O)c2ccc(NC(=O)Nc3c(C)noc3C)cc2OC[C@@H](C)N(CC2CC2)C[C@H]1C returned LGR2 antag -6 and EWS-Fli block 4.
Screening COCCn1c(C)cc(/C=C2/NC(=O)N(c3cccc(Cl)c3)C2=O)c1C returned LGR2 antag 12, KKLEB cytotox -17, TROY NFkB inh 81*, TWEAK-Fn14 inh 82*, CF NFkB inh 23 and EWS-Fli block -34.
For Cc1ccc(S(=O)(=O)Nc2ccc3c(c2)CC(=O)N([C@@H](C)CO)C[C@H](C)[C@@H](CN(C)CC2CC2)O3)cc1 the results were LGR2 antag 16 and EWS-Fli block -4.
`COc1ccc(S(=O)(=O)N(C)C[C@H]2Oc3ccc(NS(=O)(=O)c4c(C)noc4C)cc3CC(=O)N([C@@H](C)CO)C[C@@H]2C)cc1` gave LGR2 antag 3 and EWS-Fli block -17.
O=C(NC(=S)Nc1cc(-c2nc3ccccc3[nH]2)ccc1Cl)c1ccc2c(c1)OCO2 was read as LGR2 antag -75, KKLEB cytotox -37, TROY NFkB inh 53*, TWEAK-Fn14 inh 87* and CF NFkB inh -9.
Nc1nc(Sc2ccc([N+](=O)[O-])c3nonc23)c2[nH]cnc2n1 was read as KKLEB cytotox -7, TROY NFkB inh -7, TWEAK-Fn14 inh 32, CF NFkB inh -19 and EWS-Fli block 27.
Screening CN(C)/C=N/C1=C(C#N)C(c2cccs2)c2ccc3ccccc3c2O1 (stereo unspecified) returned LGR2 antag -65, KKLEB cytotox -12, TROY NFkB inh -34, TWEAK-Fn14 inh -17, CF NFkB inh 0 and EWS-Fli block 54*.
Screening COC(=O)c1cccc(CSc2nc3ccccc3[nH]2)c1 returned LGR2 antag -102, KKLEB cytotox -2, TROY NFkB inh -28, TWEAK-Fn14 inh 2, CF NFkB inh -1 and EWS-Fli block 59*.
`COc1ccc(C#Cc2ccc([C@@H]3[C@H](CO)N4C(=O)CN(C(=O)c5ccccc5)C[C@@H]34)cc2)cc1` gave LGR2 antag 1 and EWS-Fli block 11.
CC[C@H](C)C1OC(=O)[C@@H](C)[C@@H](CC)NC(=O)[C@H](C)N(C)C(=O)C(C)(C)C(=O)C(C)NC(=O)[C@H](Cc2ccc(OC)cc2)N(C)C(=O)[C@H](C(C)C)N(C)C(=O)CNC(=O)[C@H](CC(C)C)N(C)C(=O)CNC1=O (stereo partly specified) was read as KKLEB cytotox -94*, TROY NFkB inh 54*, TWEAK-Fn14 inh 12 and CF NFkB inh 96*.
`CS(=O)(=O)c1ccccc1C(=O)Nc1ccc(-c2nc3ccccc3[nH]2)cc1` gave LGR2 antag -37, KKLEB cytotox 4, TROY NFkB inh -68, TWEAK-Fn14 inh -19 and CF NFkB inh -5.
`COCCNC(=O)C1(C)CCCN(Cc2ccc(-c3ccccc3)o2)C1` (stereo unspecified) gave LGR2 antag -14, KKLEB cytotox 7, TROY NFkB inh -6, TWEAK-Fn14 inh -17, CF NFkB inh 4 and EWS-Fli block -10.
Screening COC(=O)[C@@]1(Cc2ccccc2)N=C(c2ccc(OCCCO)cc2)O[C@H]1c1ccccc1 returned EWS-Fli block -12.
`S=C(Nc1ccccc1)N1CCN(C2CCCCC2)CC1` gave KKLEB cytotox -6, TROY NFkB inh 60*, TWEAK-Fn14 inh 32 and CF NFkB inh 13.
C[C@H](CO)N1C[C@H](C)[C@H](CN(C)Cc2ccc(C(F)(F)F)cc2)OCc2ccccc2-c2c(n(C)c3ccccc23)C1=O was read as LGR2 antag 13 and EWS-Fli block 6.
